KB-3-1 cytotox: kills parental KB-3-1 adenocarcinoma cells; AID 1347075; hit rate 1.4% among 400,000; KB-3-1 viability, CellTiter-Glo ATP luminescence, 72 h; Potency, µM (doses to about 46.1 µM), hits mostly cytotoxic; further: nearly all actives have a fitted effect of over 60% in size
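KB-3-1 parental drug-naive adenocarcinoma cells in DMEM/10% FBS, incubated 72 h at 37 C with pin-transferred compounds across a concentration series. Viability by CellTiter-Glo luminescence; concentration-response curves fitted after normalization.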
ELG1 repair inh: ELG1-dependent DNA repair inhibition | HEK293T ELG1-luciferase reporter, luminescence, 16 h; DNA damage induced by 5-fluorouridine | Potency, µM (highest dose often 46.1 µM), hits mostly inhibitors | hit rate 2.3% among 330,000 | AID 504467; further: nearly all actives have a fitted effect of over 55% in size
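Overnight (16 hr) co-exposure of 2,000 cells/well to 5-fluorouridine and compound at 37 °C preceded detection. Luciferase was quantified via ONE-Glo luminescence; loss of signal denotes inhibition.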
SW480 rereplic: induces DNA re-replication in SW480 colon adenocarcinoma cells; SW480 DNA re-replication, Hoechst DNA content imaging, 48 h; AID 624297; Potency, µM (titrated, usually from 46.1 µM), usual class: activators; hit rate 1.8% among 340,000; further: nearly all actives have a fitted effect of over 55% in size
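First, 250 cells per well were seeded. Next, compound or vehicle (23 nL) was pinned in, plates sat 48 hr at 37 C. Finally Hoechst was added for 40 min before fluorescence scanning.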
MCF10A rerep: induces DNA re-replication in MCF 10a normal breast cells; MCF 10A DNA re-replication, Hoechst nuclear intensity, 48 h; Potency, µM (series often up to 46.1 µM), actives largely listed as activators; hit rate 2.9% among 350,000; further: nearly all actives have a fitted effect of over 50% in size
KB-V1 cytotox: kills drug-selected multidrug resistant KB-V1 cells; KB-V1 MDR cells viability, CellTiter-Glo, 72 h; Potency, µM (highest dose often 46.1 µM), most hits filed as cytotoxic; hit rate 3.4% among 400,000; AID 1347076; further: nearly all actives have a fitted effect of over 60% in size
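Following 72 h at 37 degrees C with compound, KB-V1 cell viability was read by CellTiter-Glo luminescence, medium being phenol-red-free DMEM plus 10% FBS; concentration-response parameters came from normalized, curve-fitted qHTS data.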
Hits are given with their value; - = inactive; ? = inconclusive; . = no result shown; [ ] = another dose, or the depositor's remark. Hits are enriched below; roughly 8.1% of the tested compounds scored in any of these assays. The call rests on the fitted dose curve; in most records, active means well fitted curve in the direction sought with a large enough effect; inconclusive means small, poorly fitted or top-dose-only effect, or another doubt; inactive means no such curve, though single readings can be large; an effect the other way counts as inactive or inconclusive.

SMILES | KB-3-1 cytotox | ELG1 repair inh | SW480 rereplic | MCF10A rerep | KB-V1 cytotox
NC1(C(=O)O)CSSC1 | ? | . | ? | 10µM | 6.5µM
O=C(Nc1cccnc1)c1ccc(Cl)c(S(=O)(=O)N2CCc3ccccc32)c1 | - | 13µM | - | - | ?
CCCCNC(=O)c1ccc(Cn2c(=S)[nH]c3c([nH]c4ccc(OC)cc43)c2=O)cc1 | ? | ? | ? | 16µM | -
CCOC(=O)c1c(N)sc(C(O)(C(F)(F)F)C(F)(F)F)c1-c1ccc(Cl)cc1 | - | - | ? | 15µM | -
COCCOC(=O)c1c(C)nc(SCC(=O)Nc2cccc3ccccc23)c(C#N)c1-c1ccco1 | - | 13µM | - | - | ?
CC1Cc2ccccc2N1C(=O)c1ccc2snnc2c1 (stereo unspecified) | - | - | - | - | -
O=S(=O)(Nc1ncccn1)c1ccc(Cl)cc1 | - | - | - | - | -
COC(=O)c1ccc(N(CC(=O)NCC2CCCO2)C(=O)CCC(=O)Nc2cc(C)on2)cc1 (stereo unspecified) | - | - | - | - | -
NC(=O)N1c2ccccc2CC(=O)c2ccccc21 | - | - | ? | - | -
O=C1CC(N(Cc2cccs2)C(=O)Nc2ccccc2)C(=O)N1c1ccc(Cl)cc1 (stereo unspecified) | - | - | ? | - | 18µM
Cc1noc2ncnc(N3CCCC(C(=O)NCCC(C)C)C3)c12 (stereo unspecified) | - | . | . | . | ?
O=C(N/N=C/c1ccc([N+](=O)[O-])o1)c1cc(-c2ccc(-c3ccccc3)cc2)nc2ccccc12 | ? | ? | 1.3µM | 0.92µM | -
O=C(CNCc1ccccc1Cl)Nc1cc(S(=O)(=O)N2CCOCC2)ccc1Cl | - | ? | - | - | -
Nc1ncnc(N2CCOCC2)c1N | - | - | 20.6µM | - | -
COC(=O)CCC(C)C1CCC2C3CCC4CC(O)CCC4(C)C3CC(O)C12C (stereo unspecified) | - | . | - | 21µM | -
CC(C)CCOc1ccc(-c2c(=O)n(OCc3ccc([N+](=O)[O-])cc3)c3ccccc3[n+]2[O-])cc1 | - | - | ? | 1.8µM | ?
O=S(=O)(Cc1ccccc1)Nc1cccc(F)c1 | - | - | - | - | ?
CCOC(=O)Cc1csc(NC(=O)CSc2nnnn2-c2ccc(C)cc2C)n1 | - | - | - | - | -
O=C(NNC(=O)c1ccccc1[N+](=O)[O-])Nc1ccc(Cl)cc1 | - | ? | - | - | -
CC(=O)c1cccc(NC(=O)COc2ccccc2C(=O)c2cc(C#N)c(=O)n(C3CCCCC3)c2)c1 | - | 10µM | - | - | -
Cc1cccc(OCCn2c(NC(=O)c3ccco3)nc3ccccc32)c1 | ? | - | ? | - | 2.3µM
N#Cc1c(NC(=O)c2cnccn2)sc2c1CCCC2 | ? | ? | 5.8µM | ? | 16µM
N=c1cc(C2(O)CCCCC2)n2c(nc3ccccc32)s1 | ? | ? | ? | 18µM | 16µM
CCN(CC)c1ccc2cc(-c3nc(-c4ccc(OC)cc4)cs3)c(=O)oc2c1 | - | - | 1.8µM | ? | 18µM
N#Cc1ccc(-c2ccc(OCC(=O)Nc3cccnc3)cc2)cc1 | . | 15µM | - | - | .
SMILES | KB-3-1 cytotox | ELG1 repair inh | SW480 rereplic | MCF10A rerep | KB-V1 cytotox
O=C(O)c1cc2c(s1)-c1ccccc1CC2 | - | - | - | - | -
OCCOCCOCCO | . | . | - | - | .
Cc1ccc(/C=N/NC(=O)NC2CCCCC2)o1 | - | ? | - | - | -
N#C/C(=N\Nc1ccc(F)cc1)C(=O)C1CC1 | - | ? | - | ? | -
Cc1ccc(NC(=O)c2nc(C)n(-c3ccc([N+](=O)[O-])cc3)n2)cc1 | - | - | - | - | 11.6µM
Cc1nnc(NC(=O)CSc2nnc3scc(-c4ccc(C)c(C)c4)n23)s1 | - | - | - | - | 21µM
O=C(Cn1ncc(N2CCOCC2)c(Br)c1=O)c1ccc(Cl)cc1 | - | - | - | - | -
Cc1ccc(C(=O)NC2CCCCCCC2)cc1S(=O)(=O)N1CCOCC1 | - | ? | - | - | -
COCCNCCCOc1ccc(C)cc1Br | - | - | - | - | -

Screens deposited in PubChem by National Center for Advancing Translational Sciences (NCATS).
